Measured values taken from PubChem BioAssay (NCATS).
“And” between values parts separate entries of the source, which are not always exact repeats. Identical values can stand only once. Results filed as inconclusive are left out. The source made the active and inactive calls. The call rests on the fitted dose curve; in most records, active means well fitted curve in the direction sought with a large enough effect; inconclusive means small, poorly fitted or top-dose-only effect, or another doubt; inactive means no such curve, though single readings can be large; an effect the other way counts as inactive or inconclusive. Non-standard residues stand in square brackets, D forms with d. Residues, ends and D or L forms follow the SMILES beside them. *: point of attachment. Sta = CC(C)C[C@H](N)[C@@H](O)CC(=O)O; Isovaleryl = CC(C)CC(=O)*

Assays:
[1] = qHTS of pediatric cancer cell lines to identify multiple opportunities for drug repurposing: Confirmatory screen for NB-EBc1 cells (AID 1347115);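 further: cells exposed to compound for 48 h before the viability read; nearly all actives have a fitted effect of over 45% in size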
Summary of the method: (§1)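 Cells (500-1,000/well) in growth media were settled 5 h at 37 degrees C, then given compounds for 48 h. Viability was read as CellTiter-Glo luminescence. Primary runs used MIPE at 11 points (0.78 nM-46 µM) and NPC at 8 points (0.59 nM-46 µM); follow-ups used 11 points.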

[2] = qHTS of pediatric cancer cell lines to identify multiple opportunities for drug repurposing: Confirmatory screen for SJ-GBM2 cells (AID 1347116); further: nearly all actives have a fitted effect of over 60% in size
Summary of the method: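 Viability measured as metabolically active cells via CellTiter-Glo luminescence following 48 hours of compound exposure, 11-point dilutions in confirmatory testing. 500-1,000 cells/well plated 5 hours before dosing; controls were DMSO and 2.3 µM bortezomib.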

[3] = qHTS of pediatric cancer cell lines to identify multiple opportunities for drug repurposing: Confirmatory screen for MG 63 (6-TG R) cells (AID 1347119); further: nearly all actives have a fitted effect of over 55% in size
Summary of the method: as §1

[4] = qHTS of pediatric cancer cell lines to identify multiple opportunities for drug repurposing: Confirmatory screen for control Hh wild type fibroblast cells (AID 1347121); further: nearly all actives have a fitted effect of over 70% in size
Summary of the method: as §1

[5] = qHTS of pediatric cancer cell lines to identify multiple opportunities for drug repurposing: Confirmatory screen for U-2 OS cells (AID 1347122); further: nearly all actives have a fitted effect of over 65% in size
Summary of the method: as §1

[6] = qHTS of pediatric cancer cell lines to identify multiple opportunities for drug repurposing: Confirmatory screen for Rh41 cells (AID 1347123); further: nearly all actives have a fitted effect of over 60% in size
Summary of the method: as §1

[7] = qHTS of pediatric cancer cell lines to identify multiple opportunities for drug repurposing: Confirmatory screen for RD cells (AID 1347124);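 further: cells exposed to compound for 48 h before viability readout; nearly all actives have a fitted effect of over 65% in size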
Summary of the method: as §1

[8] = qHTS of pediatric cancer cell lines to identify multiple opportunities for drug repurposing: Confirmatory screen for Rh30 cells (AID 1347126); further: nearly all actives have a fitted effect of over 55% in size
Summary of the method: as §1

[9] = qHTS of pediatric cancer cell lines to identify multiple opportunities for drug repurposing: Confirmatory screen for BT-37 cells (AID 1347117); further: nearly all actives have a fitted effect of over 55% in size
Summary of the method: as §1

[10] = qHTS of pediatric cancer cell lines to identify multiple opportunities for drug repurposing: Confirmatory screen for TC32 cells (AID 1347118);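 further: cells exposed to compound for 48 h before the read; nearly all actives have a fitted effect of over 65% in size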
Summary of the method: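 Luminescent CellTiter-Glo read-out of metabolically active TC32 cells after 48 h compound exposure. Primary: MIPE 11-point, 0.78 nM–46 µM; NPC 8-point, 0.59 nM–46 µM. Confirmatory: 11-point dilutions.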

Measured: Potency
Potency means the concentration at half of the fitted maximal effect.

Nc1ncn([C@H]2C[C@H](O)[C@@H](CO)O2)c(=O)n1
not listed: [9] | [10]
inactive: all other assays above

CC[C@]1(O)C[C@H]2CN(CCc3c([nH]c4ccccc34)[C@@](C(=O)OC)(c3cc4c(cc3OC)N(C=O)[C@H]3[C@@](O)(C(=O)OC)[C@H](OC(C)=O)[C@]5(CC)C=CCN6CC[C@]43[C@@H]65)C2)C1
inactive: [4]
active: [1] 827 nM and 4.14 µM | [2] 0.185 µM | [9] 14.7 nM and 131 nM | [10] 26.1 nM and 117 nM | [3] 46.5 nM and 329 nM | [5] 414 nM and 585 nM | [6] 23.3 nM and 18.5 nM | [7] 52.2 nM and 147 nM

O=C1c2c(O)cc(O)cc2OC(c2ccc(O)c(O)c2)C1O (stereo not given)
inactive: all assays above

Cc1ccc(Nc2nccc(N(C)c3ccc4c(C)n(C)nc4c3)n2)cc1S(N)(=O)=O
inactive: [9] | [3] | [7]
active: [5] 18.5 µM | [6] 10.4 µM

CCCCc1ccc2nc(NC(=O)OC)[nH]c2c1
active: [1] 1.47 µM | [2] 3.29 µM | [9] 414 nM | [10] 0.293 µM | [3] 185 nM | [5] 0.329 µM | [6] 0.131 µM | [7] 0.369 µM | [8] 9.27 µM

O=C(NCC1CCCCN1)c1cc(OCC(F)(F)F)ccc1OCC(F)(F)F (stereo not given)
active: [10] 5.22 µM
not listed: [8] | [9]
inactive: all other assays above

CS(=O)(=O)OCCCCOS(C)(=O)=O
not listed: [2] | [9] | [10]
inactive: all other assays above

CCN(CC)CCOc1ccc(Nc2ncc3cc(-c4c(Cl)cccc4Cl)c(=O)n(C)c3n2)cc1
active: [1] 18.5 µM | [2] 2.33 µM | [9] 4650 nM | [10] 2.61 µM | [3] 261 nM | [5] 0.657 µM | [6] 9.27 µM | [7] 2.33 µM | [8] 7.37 µM

CC1(C)C(=O)N(CCN2CCC(C(=O)c3ccc(F)cc3)CC2)c2ccccc21
active: [10] 7.37 µM
inactive: [9] | [3] | [4] | [7] | [8]

Cc1ccc(NC(=O)c2ccc(CN3CCN(C)CC3)cc2)cc1Nc1nccc(-c2cccnc2)n1
not listed: [9] | [10]
inactive: all other assays above

Nc1ccn([C@@H]2O[C@H](CO)[C@@H](O)C2O)c(=O)n1 (stereo not given in full)
not listed: [9] | [10]
inactive: all other assays above

COc1cc(C(C)=O)ccc1OCCCN1CCC(c2noc3cc(F)ccc23)CC1
active: [10] 20.8 µM | [6] 18.5 µM
inactive: [1] | [2] | [3] | [4] | [7]

Cc1nc(Nc2ncc(C(=O)Nc3c(C)cccc3Cl)s2)cc(N2CCN(CCO)CC2)n1
active: [5] 3.29 µM | [6] 2.61 µM | [8] 0.414 µM
not listed: [3] | [9]
inactive: all other assays above

CN(C)c1ccc2nc3ccc(=[N+](C)C)cc-3sc2c1
active: [1] 6.57 µM | [2] 1.47 µM | [9] 928 nM | [10] 2.61 µM | [3] 928 nM | [4] 18.5 µM | [5] 2.93 µM | [6] 2.61 µM | [7] 14.7 µM | [8] 1.17 µM

C[C@]12CCC(=O)C=C1CC[C@@H]1[C@H]2[C@@H](O)C[C@@]2(C)[C@H]1CC[C@]2(O)C(=O)CO
not listed: [8] | [9] | [10]
inactive: all other assays above

CCN(CC)C(=S)SSC(=S)N(CC)CC
active: [2] 1.31 µM | [9] 414 nM | [10] 0.293 µM | [5] 11.7 µM | [6] 0.261 µM | [7] 4.65 µM
inactive: [3] | [4] | [8]

Clc1ccc(C(Cn2ccnc2)OCc2ccsc2Cl)c(Cl)c1 (stereo not given)
active: [9] 7370 nM | [10] 11.7 µM
inactive: [2] | [4] | [8]

CCN(CCO)CCCC(C)Nc1ccnc2cc(Cl)ccc12 (stereo not given)
not listed: [2]
inactive: all other assays above

Cc1cc(C2CCCCC2)n(O)c(=O)c1
inactive: [2]
active: [1] 16.5 µM | [9] 2330 nM | [10] 4.65 µM | [3] 20800 nM | [8] 8.27 µM

C=C(c1ccc(C(=O)O)cc1)c1cc2c(cc1C)C(C)(C)CCC2(C)C
inactive: [1] | [9] | [3] | [4] | [6] | [7]

Cc1c(C(=O)NN2CCCCC2)nn(-c2ccc(Cl)cc2Cl)c1-c1ccc(Cl)cc1
inactive: [2] | [4] | [7]
active: [10] 23.3 µM | [5] 16.5 µM | [6] 18.5 µM

Nc1nc(Cl)nc2c1ncn2[C@H]1C[C@H](O)[C@@H](CO)O1
inactive: [4] | [5] | [6] | [8]
active: [9] 208 nM | [10] 0.737 µM | [3] 16500 nM

CCOc1cc(CC(=O)N[C@@H](CC(C)C)c2ccccc2N2CCCCC2)ccc1C(=O)O
not listed: [1] | [3]
inactive: all other assays above

Clc1ccc(C(Cn2ccnc2)OCc2ccc(Sc3ccccc3)cc2)c(Cl)c1 (stereo not given)
active: [9] 26100 nM | [10] 10.4 µM | [5] 18.5 µM
inactive: [2]

Oc1ccc(-c2nc(-c3ccc(F)cc3)c(-c3ccncc3)[nH]2)cc1
inactive: [4] | [5] | [7]
active: [1] 5.22 µM | [2] 2.33 µM | [9] 737 nM | [10] 0.737 µM | [3] 14700 nM | [6] 1.47 µM | [8] 14.7 µM

CC(C)C[C@H](NC(=O)[C@H](Cc1ccccc1)NC(=O)c1cnccn1)B(O)O
active: [1] 0.0465 µM | [2] 0.0329 µM | [9] 46.5 nM | [10] 0.0414 µM | [3] 20.8 nM | [4] 0.827 µM | [5] 0.0585 µM | [6] 0.0165 µM | [7] 0.0414 µM | [8] 0.233 µM

O=C(CCc1ccc(O)cc1)c1c(O)cc(O)cc1O
not listed: [2]
inactive: all other assays above

CCc1nc(N)nc(N)c1-c1ccc(Cl)cc1
inactive: [3]
active: [9] 5220 nM | [10] 2.93 µM | [6] 10.4 µM | [7] 9.27 µM

Nc1nc(OCc2ccccc2)c2[nH]cnc2n1
not listed: [3] | [9]
inactive: all other assays above

CC(C)CC(=O)N[C@H](C(=O)N[C@H](C(=O)N[C@@H](CC(C)C)[C@@H](O)CC(=O)N[C@@H](C)C(=O)N[C@@H](CC(C)C)[C@@H](O)CC(=O)O)C(C)C)C(C)C (Isovaleryl-VV[Sta]A[Sta]-OH)
active: [10] 5.85 µM
inactive: [1]

c1cnc2cc3c(cc2n1)C1CNCC3C1
not listed: [2] | [8] | [10]
inactive: all other assays above

CN(C)c1ccc(O)c2c1C[C@H]1C[C@H]3[C@H](N(C)C)C(=O)C(C(N)=O)=C(O)[C@@]3(O)C(=O)C1=C2O
active: [10] 5.85 µM
not listed: [3] | [8]
inactive: all other assays above

CC(=O)O[C@H]1C(=O)[C@@]2(C)C([C@H](OC(=O)c3ccccc3)[C@]3(O)C[C@H](OC(=O)[C@H](O)[C@@H](NC(=O)c4ccccc4)c4ccccc4)C(C)=C1C3(C)C)[C@]1(OC(C)=O)CO[C@@H]1C[C@@H]2O (stereo not given in full)
active: [10] 0.0104 µM | [3] 13.1 nM | [6] 0.0104 µM
inactive: [8]

CC(S)C(=O)NCC(=O)O (stereo not given)
inactive: [1] | [9] | [10] | [3] | [4]
active: [8] 10.4 µM

CCCOc1ccc2nc(NC(=O)OC)[nH]c2c1
active: [2] 1.47 µM | [9] 1310 nM | [10] 0.928 µM | [3] 1170 nM | [5] 2.08 µM | [7] 1.65 µM
inactive: [4]
